rCAG RNA binder – binders of r(CAG) RNA repeats, primary screen, biochemical, fluorescence; r(CAG) RNA repeat, TO-PRO-1 dye displacement fluorescence; inhibition, % at 3 µM; 1.3% of 370,000 active; AID 651821, 2012;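 active = inhibition above the plate cutoff, the mean of all test compounds on that plate plus 3 SD, cut at about 35% in these data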;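 also: higher means more dye released from RNA so lower well fluorescence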
Granule exo inh – LAMP-1 surface exposure blockers, TALL-104 cells – cell-based, flow cytometry, MLPCN library, primary screen; TALL-104 LAMP-1 surface exposure; cells stimulated with thapsigargin and PMA; inhibition, % at 10 µM; 0.66% of 360,000 active; AID 651702, 2012;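 active = inhibition above about 55%, limit read from the data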
PG9 binder – binders of HIV-1 gp120 antibody PG9, primary screen, biochemical, TR-FRET; HIV-1 gp120 / PG9 antibody interaction; TR-FRET gp120-PG9 antibody binding; inhibition, % at 6.7 µM; 0.43% of 360,000 active; AID 624416, 2012; in the data active = inhibition above about 8.5%
ABCB6 inh MLPCN – ABCB6 transporter inhibitors, primary screen, K562-ABCB6 cells, flow cytometry, MLPCN library. ATP-binding cassette sub-family B member 6 (Homo sapiens), Q9NP58. K562-ABCB6 porphyrin accumulation, 1 h; active compounds read low. fluorescence ratio to DMSO, % at 10 µM. 0.19% of 360,000 active. AID 602162, 2011;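 active = fluorescence ratio to DMSO below 75%, the collection mean minus 3 SD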;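 also: signal is porphyrin accumulated inside mitochondria; lower ratio means ABCB6 inhibition with less porphyrin fluorescence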
Target sequence (Q9NP58 whole entry, looked up): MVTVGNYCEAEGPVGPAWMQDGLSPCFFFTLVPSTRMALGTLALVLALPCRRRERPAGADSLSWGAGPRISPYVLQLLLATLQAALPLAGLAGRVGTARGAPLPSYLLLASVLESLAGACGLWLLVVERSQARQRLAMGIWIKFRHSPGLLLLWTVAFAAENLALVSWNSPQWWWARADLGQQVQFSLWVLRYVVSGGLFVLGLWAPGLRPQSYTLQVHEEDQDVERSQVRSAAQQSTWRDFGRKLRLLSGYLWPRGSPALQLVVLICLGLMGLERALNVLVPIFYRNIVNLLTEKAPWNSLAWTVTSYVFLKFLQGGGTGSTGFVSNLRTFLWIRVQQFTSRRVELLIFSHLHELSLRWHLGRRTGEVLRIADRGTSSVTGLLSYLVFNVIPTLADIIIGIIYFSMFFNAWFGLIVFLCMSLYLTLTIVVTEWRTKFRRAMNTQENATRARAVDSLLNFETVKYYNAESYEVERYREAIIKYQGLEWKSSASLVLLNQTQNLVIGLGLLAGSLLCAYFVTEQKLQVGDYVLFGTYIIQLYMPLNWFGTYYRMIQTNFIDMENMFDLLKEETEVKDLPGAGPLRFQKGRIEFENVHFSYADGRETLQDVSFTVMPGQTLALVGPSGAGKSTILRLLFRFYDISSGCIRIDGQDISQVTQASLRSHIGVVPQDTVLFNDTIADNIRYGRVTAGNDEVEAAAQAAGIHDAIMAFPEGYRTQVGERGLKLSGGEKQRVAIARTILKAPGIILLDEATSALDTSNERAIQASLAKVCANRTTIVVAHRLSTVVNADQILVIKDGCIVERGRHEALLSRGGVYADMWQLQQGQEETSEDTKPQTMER
Large screens that a line does not name were inactive; ! = a repeat was not active. Most compounds without a hit are left out; they make up all but 2.5% or so of the library.

CCCN1CCC(NC(=S)Nc2ccc([N+](=O)[O-])cc2)CC1	Granule exo inh 86
O=C(NCc1nc2ccccc2[nH]1)C1=C[C@@H](c2ccccc2)C[C@@H](OCc2ccc(CO)cc2)O1	Granule exo inh 71
COc1cc2nc(Nc3cccc(F)c3)nc(N)c2cc1OC	Granule exo inh 62
O=C(O)CCCN1C(=O)/C(=C\c2ccccc2OCc2ccccc2)SC1=S	rCAG RNA binder 52
Cc1ncc([N+](=O)[O-])n1CC(=O)Nc1ccccc1Cl	none
COC(=O)C1=C(C)N(C)C(=NCc2ccc3c(c2)OCO3)NC1c1ccc(Cl)cc1 (configuration not stated)	none (no result: Granule exo inh, ABCB6 inh MLPCN)
COc1cc(C2NC(=O)NC(C)=C2[N+](=O)[O-])cc(OC)c1OC (configuration not stated)	none
OC12CC3C[C@H](C1)C(N1CCOCC1)[C@@H](C3)C2 (some centres not stated)	none
CCC(C)NC(=O)c1cc2c(=O)n(CC)c3ccccc3c2s1 (configuration not stated)	none
CCN1/C(=C/c2ccc3cc(C)ccc3[n+]2CC)Sc2cc(C)c(C)cc21	Granule exo inh 56.8
CC(C)CC1C(=O)N(Cc2cn(CCC3OCCCO3)nn2)CCS(=O)(=O)N1Cc1ccc(-c2ccc(Cl)nc2)cc1 (configuration not stated)	none
Cc1cc(NS(=O)(=O)c2ccc(Nc3nc(-c4sc(N)nc4C)cs3)cc2)no1	none (no result: rCAG RNA binder, PG9 binder)
COc1ccccc1CNC(=O)C1CCN(C(=O)c2sccc2-n2cccc2)CC1	none
CN(Cc1ccccc1)c1nc2c(c(=O)n(C)c(=O)n2C)n1CCCc1ccccc1	Granule exo inh 66
CC1(C)CCC[C@@]2(C)CC=C(C(=O)O)[C@@H]3C[C@]312	none
CC(=O)c1ccc(NC(=O)CSc2nc3[nH]ncc3c(=O)[nH]2)cc1	PG9 binder 41
O=C(O)c1ccc(N2C(=O)/C(=C/c3ccc(-c4ccc([N+](=O)[O-])cc4)o3)C=C2c2ccccc2)cc1	Granule exo inh 56 (no result: rCAG RNA binder, PG9 binder)
O=C(c1ccc(Cl)cc1)N1CCc2ccccc21	none
COc1ccc(CN2C(=O)CSCC2(C)C(=O)NC(C)C)cc1 (configuration not stated)	none (no result: ABCB6 inh MLPCN)
CCCCc1ccc(NC(=S)NCc2ccccc2OC)cc1	none
C/C(=N\NC(=O)Cc1ccccc1)c1ccc(Cl)s1	none
Clc1ccc(N=c2ssnc2Cl)cc1	Granule exo inh 82
O=C(COc1ccccc1)NC(NC(=S)Nc1ccccc1C(=O)O)C(Cl)(Cl)Cl (configuration not stated)	rCAG RNA binder 39
C/C(=N\Nc1cc(C)nc(NCc2ccccc2)n1)c1cccc([N+](=O)[O-])c1	Granule exo inh 94
O=C(COC(=O)c1ccc(Br)o1)NC1CCCc2ccccc21 (configuration not stated)	none
Cc1ccc(Cl)cc1NC(=S)NCc1cccn1C	ABCB6 inh MLPCN 73.0
C#CC(=O)N(c1cc(OC)ccc1OC)C(C(=O)NC1CCCC1)c1cccs1 (configuration not stated)	ABCB6 inh MLPCN 64 (no result: rCAG RNA binder, PG9 binder)
CCC(C)NC(=O)c1c(N)n(/N=C/c2ccccn2)c2nc3ccccc3nc12 (configuration not stated)	Granule exo inh 56
COC(=O)[C@H]1C[C@@]2(C)c3ccccc3N(C(=O)OC(C)(C)C)[C@H]2N1C(=O)OC(C)(C)C	none (no result: Granule exo inh, PG9 binder, ABCB6 inh MLPCN)
CCC/C=C/c1ccc(CN2C(CC(C)C)C(=O)N(Cc3cn(Cc4ccco4)nn3)CCS2(=O)=O)cc1 (configuration not stated)	none
C/C(=N/NC(=O)c1ccc(Cl)s1)c1ccc(NC(=O)COc2ccc(Cl)cc2)cc1	ABCB6 inh MLPCN 53.0
O=C(O)COc1cccc(/C=C2/SC(=S)N(Cc3ccccc3)C2=O)c1	rCAG RNA binder 52
CCCOc1ccc(/C(O)=C2\C(=O)C(=O)N(CCCOC)C23C(=O)N(C)c2ccccc23)cc1 (configuration not stated)	PG9 binder 11.0
COc1ccc(-c2csc(NC(=O)CSc3nc(C)nc4sc(C(=O)O)c(C)c34)n2)cc1	rCAG RNA binder 42
COc1ccc(S(=O)(=O)N2CCC(C)CC2)cc1OC	none
Cc1sc2ncnc(N3CCN(S(=O)(=O)c4ccc(C(C)(C)C)cc4)CC3)c2c1C	none
COCCCNC1=C(Cl)C(=O)c2ccccc2C1=O	Granule exo inh 56
Cc1ccc(C(=O)NCC(=O)OCC(=O)c2ccc(Br)s2)cc1	none
Cc1ccc(NC(=O)C2(S(=O)(=O)c3ccc(Cl)cc3)CC2)cc1	none
CC1(C(=O)NS(=O)(=O)c2ccccc2Cl)CCN1C(=O)c1cccc2ccccc12 (configuration not stated)	none
CC(=O)Nc1nc(-c2ccc([N+](=O)[O-])cc2)cs1	none
O=C(O)c1cc(-c2ccc(/C=C3/SC(=S)N(Cc4ccccc4)C3=O)o2)ccc1Cl	Granule exo inh 90
CCCCC1=CC2=C(c3ccco3)C(=O)C(C)(OC(=O)c3ccc(OC)cc3)C(=O)C2=CN1CC(C)C (configuration not stated)	PG9 binder 37
CCN(c1ccccc1)S(=O)(=O)c1ccc(NC(=O)c2nc(S(C)(=O)=O)ncc2Cl)cc1	ABCB6 inh MLPCN 37 (no result: rCAG RNA binder, PG9 binder)
O=C(c1ccccc1)c1c2c(cc3sc4ccccc4[n+]13)-c1cccc3cccc-2c13	Granule exo inh 88
N#CC(C#N)=C1C=CC=CN1/C(=C\c1ccco1)C(=O)c1ccc(Br)cc1	Granule exo inh 85.5
CCOC(=O)Nc1nc(-c2ccccc2)c(C(=O)c2ccccc2)s1	none
COc1ccc(OCCCC(=O)OCC(=O)c2ccc3c(c2)NC(=O)CO3)cc1	none
Cc1cccc(N(C)S(=O)(=O)c2c[nH]c3ccc([N+](=O)[O-])cc23)c1	Granule exo inh 84
Cc1ccc(C2=CC(c3ccccc3)n3ncnc3N2)cc1 (configuration not stated)	Granule exo inh 68
C#CC(=O)N(c1ccc(OC)cc1OC)C(C(=O)NC1CCCC1)c1cccs1 (configuration not stated)	none
O=C(Nc1ccc(N2CCOCC2)cc1N1CCOCC1)c1ncoc1-c1cccc(F)c1	Granule exo inh inconclusive
CC1(C(=O)NS(=O)(=O)c2ccc(F)cc2F)CCN1C(=O)Cc1ccccc1 (configuration not stated)	none
Cc1ccc(-n2c(SCC(=O)Nc3ccccc3-c3ccccc3)nnc2-c2ccccc2)cc1	none (no result: Granule exo inh, PG9 binder, ABCB6 inh MLPCN)
O=C(O)c1ccc(N=N/C(=N\Nc2ccc(C(=O)O)cc2)c2ccccc2)cc1	rCAG RNA binder 76
CC1=CC2C(C(O)CC3(C)C2CC(C)C32OCOC23COCO3)C2(C)C/C(=C\O)C(=O)C=C12 (configuration not stated)	Granule exo inh 72
Nc1ccccc1/C=C/c1ccccc1N	none
Cc1cc(C)nc(S/C=C/C(=O)c2ccccc2F)n1	Granule exo inh 62.0
CCOC(=O)c1ccc(NS(=O)(=O)c2ccc3[nH]c(=O)[nH]c3c2)cc1	none
Cc1c(CC(=O)O)c(=O)oc2c(C)c(OCc3nn[nH]n3)ccc12	none
COc1ccc(-n2cccc2/C=C2\C(=N)N3N=C(c4ccco4)SC3=NC2=O)cc1	rCAG RNA binder 51
CCOC(=O)c1cc(NC(=O)c2ccccc2)c(=O)n2c1oc1ccccc12	none

Screening results deposited in PubChem BioAssay by several laboratories.
